Inconclusive results are not listed. Where a call stands in place of a potency, no number is given. The source made the active and inactive calls. Unless noted, calls come from the whole dose curve; as a rule, active = well fitted curve in the direction sought with a large enough effect; inconclusive = small, poorly fitted or top-dose-only effect, or another doubt; inactive = no such curve, though single readings can be large; an effect the other way counts as inactive or inconclusive.
Key:
[1] = S16 Schwann cell viability assay (CellTiter-Glo assay) (AID 624031);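 note: native untransfected S16 rat Schwann cells; cellular ATP luminescence as a viability measure; nearly all actives have a fitted effect of over 70% in size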
Method in brief: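 Concentration-effect curves come from CellTiter-Glo luminescence of S16 rat Schwann cells after 24 h compound exposure. Each reading was normalized to DMSO wells (0%) and wells without cells, and curves were ranked by r2 and response magnitude.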

FAB9 = assay: qHTS profiling for inhibitors of Plasmodium falciparum proliferation (AID 504749); note: nearly all actives have a fitted effect of over 60% in size; note: potency is the fitted concentration of half-maximal effect; conditions: P. falciparum in erythrocytes, SYBR Green DNA, 72 h; series mostly up to 28.7 µM
Method in brief: (§1)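 Infected RBCs, 0.3% parasitemia/2.5% Hct final; cpd 72 h, 37 C, 5% CO2; lysis buffer with saponin/triton/SYBR Green I, o/n RT dark; FI 485/535; norm. to artemisinin (0.29 uM) and DMSO.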

[2] = biological target: ATP-dependent 6-phosphofructokinase (Trypanosoma brucei brucei) (UniProt O15648); assay: qHTS Assay to Find Inhibitors of T. brucei phosphofructokinase: hit validation (AID 492961);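 note: luminescence reports ADP formed as PFK phosphorylates fructose-6-phosphate with ATP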
Method in brief: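 Measures ADP output of PFK (1.25 nM) at 0.1 mM ATP, 0.5 mM F6P, pH 8.0 TEA buffer with 5 mM MgCl2. No-enzyme wells define full inhibition; uninhibited enzyme wells define zero.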

[3] = biological target: Luciferin 4-monooxygenase (Photinus pyralis) (UniProt P08659); assay: Biochemical firefly luciferase enzyme assay for NPC (AID 624030);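 note: purified P. pyralis luciferase at 10 nM with luciferin and ATP substrate; nearly all actives have a fitted effect of over 70% in size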
Method in brief: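 Direct inhibition of firefly luciferase enzyme (10 nM final, 50 mM Tris Acetate) assessed by luminescence within 5 minutes. Percent activity scaled between DMSO and PTC124 positive control, with concentration-effect curves classified by fit quality and response.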

3D7 = assay: qHTS profiling for inhibitors of Plasmodium falciparum proliferation (AID 504749); note: nearly all actives have a fitted effect of over 60% in size; note: potency is the fitted concentration of half-maximal effect; conditions: P. falciparum in erythrocytes, SYBR Green DNA, 72 h; series mostly up to 28.7 µM
Method in brief: as §1

7G8 = assay: as above; conditions: P. falciparum in erythrocytes, SYBR Green DNA, 72 h; series mostly up to 28.7 µM
Method in brief: as §1

CP266 = assay: as above; conditions: P. falciparum in erythrocytes, SYBR Green DNA, 72 h; series mostly up to 28.7 µM
Method in brief: as §1

PC15 = assay: as above; conditions: P. falciparum in erythrocytes, SYBR Green DNA, 72 h; series mostly up to 28.7 µM
Method in brief: as §1

PC49 = assay: as above; conditions: P. falciparum in erythrocytes, SYBR Green DNA, 72 h; series mostly up to 28.7 µM
Method in brief: as §1

[4] = biological target: Tumor susceptibility gene 101 protein (Homo sapiens) (UniProt Q99816); assay: qHTS Assay for Iinhibitors of HIV-1 Budding by Blocking the Interaction of PTAP/TSG101: Hit Validation (AID 651600); note: nearly all actives have a fitted effect of over 70% in size
Method in brief: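 Tsg101 binding domain 10 uM + FITC-PTAP peptide 50 nM (final), 10 mM HEPES pH 7.5/0.15 M NaCl/0.01% Tween 20/3 mM EDTA/0.1 mM TCEP; 20 min RT; FP read, FITC filters.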

[5] = NCATS anti-infectives library activity on HEK293 viability as a counter-qHTS vs the C. elegans viability qHTS (AID 1745854);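 note: HEK293 cells exposed to compounds for 24 hr before the viability read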
Method in brief: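 Compounds were acoustically plated (several concentrations, 1:5, final up to 41.7 uM), then 1500 HEK293 cells added per well and incubated 24 hr at 37C, 5% CO2. CellTiter-Glo was added and luminescence read after 10 min.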

[6] = NCATS anti-infectives library activity on the primary C. elegans qHTS viability assay (AID 1745855; calls by dose curve)
Method in brief: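 Viability read-out is GFP fluorescence of PE254-GFP-FLuc C. elegans, measured by laser cytometry (488 nm) at day 0, 3 and 7. Ten L1 worms per well were incubated 7 days at 21 °C with compounds and bacterial capsules in S medium.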

[7] = Primary qHTS for Huh7 cytotoxicity: counterscreen for inhibitors of MERS-S pseudotyped particle cell entry (AID 1479147; calls by dose curve); conditions: outcome: dose series up to 57.1 µM unless noted
[8] = Primary qHTS for Vero E6 cytotoxicity: counterscreen for inhibitors of SARS-S pseudo-typed particle cell entry (AID 1479150; calls by dose curve); conditions: outcome: dose series up to 57.1 µM unless noted
[9] = Cytotoxicity counterscreen for inhibitors of SARS-CoV-2 cell entry (AID 1645845; calls by dose curve; note: nearly all actives have a fitted effect of over 50% in size)
Method in brief: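 48 h compound treatment (after 1 h preincubation), HEK293-ACE2 cells, 37 C/5% CO2; ATP luminescence endpoint; normalized to cell wells and media blanks.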

[10] = Confirmatory qHTS for VERO E6 Cytotoxicity Assay: Counterscreen for SARS-CoV-2 CPE Assay (AID 1508605; calls by dose curve; note: nearly all actives have a fitted effect of over 60% in size)

Sequence of Luciferin 4-monooxygenase (Photinus pyralis) (P08659 whole entry, looked up): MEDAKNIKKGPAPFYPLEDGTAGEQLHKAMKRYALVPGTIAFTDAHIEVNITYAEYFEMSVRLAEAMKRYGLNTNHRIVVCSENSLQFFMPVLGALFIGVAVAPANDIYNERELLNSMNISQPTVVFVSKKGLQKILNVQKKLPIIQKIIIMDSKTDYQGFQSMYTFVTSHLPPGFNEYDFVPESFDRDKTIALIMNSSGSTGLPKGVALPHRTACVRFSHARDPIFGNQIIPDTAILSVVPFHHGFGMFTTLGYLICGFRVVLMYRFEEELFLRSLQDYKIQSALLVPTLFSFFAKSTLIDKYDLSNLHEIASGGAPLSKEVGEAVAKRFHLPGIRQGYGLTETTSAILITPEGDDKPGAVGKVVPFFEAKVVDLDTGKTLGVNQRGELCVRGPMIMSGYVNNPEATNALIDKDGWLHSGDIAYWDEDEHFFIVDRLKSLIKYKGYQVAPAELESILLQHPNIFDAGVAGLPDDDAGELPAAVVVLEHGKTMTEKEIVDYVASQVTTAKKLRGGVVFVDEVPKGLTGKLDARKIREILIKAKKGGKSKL
Sequence of ATP-dependent 6-phosphofructokinase (Trypanosoma brucei brucei) (O15648 whole entry, looked up): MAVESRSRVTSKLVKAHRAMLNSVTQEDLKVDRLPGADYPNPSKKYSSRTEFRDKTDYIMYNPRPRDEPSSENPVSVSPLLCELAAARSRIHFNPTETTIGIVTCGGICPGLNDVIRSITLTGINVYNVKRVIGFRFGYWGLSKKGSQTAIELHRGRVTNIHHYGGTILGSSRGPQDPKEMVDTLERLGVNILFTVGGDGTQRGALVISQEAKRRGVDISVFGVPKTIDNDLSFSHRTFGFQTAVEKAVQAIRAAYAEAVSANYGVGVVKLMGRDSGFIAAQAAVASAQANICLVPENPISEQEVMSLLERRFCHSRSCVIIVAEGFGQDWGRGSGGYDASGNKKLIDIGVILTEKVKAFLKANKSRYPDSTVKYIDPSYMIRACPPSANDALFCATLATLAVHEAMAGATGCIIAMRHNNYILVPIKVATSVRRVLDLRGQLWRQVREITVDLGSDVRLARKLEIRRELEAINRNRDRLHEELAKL
Sequence of Tumor susceptibility gene 101 protein (Homo sapiens) (Q99816 whole entry, looked up, the tested form may be a part): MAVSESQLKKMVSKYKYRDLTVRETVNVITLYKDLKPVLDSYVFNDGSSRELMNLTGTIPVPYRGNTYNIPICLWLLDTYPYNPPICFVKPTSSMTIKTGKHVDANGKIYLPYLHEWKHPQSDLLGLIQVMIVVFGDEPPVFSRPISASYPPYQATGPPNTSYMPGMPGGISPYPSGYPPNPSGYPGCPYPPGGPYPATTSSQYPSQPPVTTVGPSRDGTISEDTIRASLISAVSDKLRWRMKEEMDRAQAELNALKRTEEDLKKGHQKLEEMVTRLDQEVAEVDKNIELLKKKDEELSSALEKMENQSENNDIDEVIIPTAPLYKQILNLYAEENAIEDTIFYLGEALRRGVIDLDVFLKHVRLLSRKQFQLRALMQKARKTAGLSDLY

## O=C(O)c1ccccc1-c1c2cc(Br)c(=O)cc-2oc2[c]([Hg])c(O)c(Br)cc12
[1]
  Potency: inactive
FAB9
  Potency: inactive

## CC(C)[C@@]1(NC(=O)[C@H]2CC3c4cccc5[nH]cc(c45)C[C@H]3N(C)C2)O[C@@]2(O)C3CCCN3C(=O)[C@@H](Cc3ccccc3)N2C1=O (stereo partly specified)
[2]
  Potency: inactive
[3]
  Potency: inactive
3D7
  Potency: 2.24 µM (active)
7G8
  Potency: 0.199 µM (active)
CP266
  Potency: 6.01 µM (active)
PC15
  Potency: 1.78 µM (active)
PC49
  Potency: 3.16 µM (active)

## CC(C)C[C@H]1C(=O)N2CCCC2[C@]2(O)O[C@](NC(=O)[C@@H]3C=C4c5cccc6[nH]cc(c56)CC4N(C)C3)(C(C)C)C(=O)N12 (stereo partly specified)
[4]
  outcome: inactive

## CCC(=O)CCCCC[C@@H]1NC(=O)[C@H]2CCCCN2C(=O)[C@H]([C@@H](C)CC)NC(=O)[C@H](Cc2cn(OC)c3ccccc23)NC1=O
[5]
  Potency: inactive
[6]
  Potency: inactive

## O=c1[nH]c2ccccc2n1CCN1CCN(c2cccc(C(F)(F)F)c2)CC1
[7]
  outcome: inactive
[8]
  outcome: inactive
[9]
  Potency: inactive

## O=C1NC(=O)/C(=C/c2cccc(C(F)(F)F)c2)S1
[10]
  Potency: inactive
